The values that follow come from PubChem BioAssay (Tox21).

A number with no mark means an inactive call. Inconclusive results are not listed. Active and inactive are the calls of the source. Unless noted, the call rests on the fitted dose curve; in most records, active means well fitted curve in the direction sought with a large enough effect in the repeat runs; inconclusive means weak or mixed curves; inactive means no such curve, though single readings can be large; an effect the other way counts as inactive or inconclusive.

Test [1] can be described thus: qHTS assay for small molecule agonists of the p53 signaling pathway (AID 651631; calls by dose curve; further: nearly all actives have a fitted effect of over 15% in size; further: potency means the concentration at half of the fitted maximal effect). Put shortly:
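Quantitative high-throughput format: 4,000 p53RE-bla HCT-116 cells/well, 5 h pre-incubation, 16 h compound exposure at 37 °C, 2 h room-temperature substrate step, fluorescence intensity measured.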

The nature of test [2]: qHTS assay for small molecules that induce genotoxicity in human embryonic kidney cells expressing luciferase-tagged ATAD5 (AID 651632). Further: nearly all actives have a fitted effect of over 15% in size. The essentials: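 ATAD5-luc HEK293T, 2,000 cells/well; cpd or DMSO pin-transferred; 16 hr, 37C/5% CO2; Amplite 30 min RT; luminescence.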
For orientation: Quantitative high-throughput screening tests each substance at several concentrations.

Test [3] in a line: qHTS assay for small molecule agonists of the p53 signaling pathway - cell viability (AID 651633; calls by dose curve;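 further: p53RE-bla HCT reporter cells with a stable beta-lactamase p53 reporter; series mostly up to about 83 µM; nearly all actives have a fitted effect of over 30% in size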). Put shortly:
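p53RE-bla cells, seeded at 4,000 per well and rested 5 h at 37 C/5% CO2, received compounds in DMSO for 16 h at 37 C. CellTiter-Glo was then added, and luminescence was read after 30 min at room temperature to gauge cytotoxicity.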

Test [4] is described as follows: qHTS assay for small molecules that induce genotoxicity in human embryonic kidney cells expressing luciferase-tagged ATAD5 - cell viability (AID 651634; calls by dose curve; further: nearly all actives have a fitted effect of over 25% in size). Put shortly: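 Fluorescence from CellTiter-Fluor, reporting protease activity within live cells, served as the viability read-out. HEK293T cells carrying luciferase-tagged ATAD5 had been treated with compound for 15.5 hr at 37C.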

A short description of test [5]: qHTS assay for small molecule disruptors of the mitochondrial membrane potential (AID 720635). Further: potency means the concentration at half of the fitted maximal effect. Put shortly: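 HepG2 cells (2,000/well) attached overnight at 37C, then took compound for 1 hr at 37C, 5% CO2. Mito-MPS dye was added for 30 min; fluorescence was read at 490/535 nm (monomers) and 540/590 nm (aggregates).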
The nature of test [6]: qHTS assay to test for compound auto fluorescence at 590 nm (red) in HepG2 cells (AID 720674). Put shortly:
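Intrinsic compound fluorescence in the red window (Ex/Em 540/590 nm) is measured in attached HepG2 cells exposed for 1 hr, DMSO vehicle as baseline, benchmarked to Rose Bengal sodium.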

Test [7] in a line: qHTS assay to test for compound auto fluorescence at 535 nm (green) in HepG2 cells (AID 720675).
Test [8] is described as follows: qHTS assay to test for compound auto fluorescence at 460 nm (blue) in HEK293 cells (AID 720678). The essentials: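 Cells were seeded and left to adhere for 4-5 hr at 37C. Compounds were then pin-transferred. After an overnight incubation at 37C under 5% CO2, intrinsic fluorescence at 405/460 nm was measured and referenced to triamterene.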
Test [9] is described as follows: qHTS assay to test for compound auto fluorescence at 590 nm (red) in HEK293 cells (AID 720679). The essentials: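 Each well held 2,000 HEK293 cells in medium containing 10% dialyzed FBS. Following 4-5 hr attachment at 37C, 23 nL test compound or DMSO was added; plates sat overnight, and red fluorescence (540/590nm) was recorded.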
A short description of test [10]: qHTS assay to test for compound auto fluorescence at 535 nm (green) in HEK293 cells (AID 720680).
A short description of test [11]: qHTS assay to test for compound auto fluorescence at 460 nm (blue) in HEK293 cell free culture (AID 720681). Put shortly:
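Test compounds were pinned into cell-free culture medium (DMEM with 10% FBS) and fluorescence was read directly at Ex/Em 405/460 nm. Signals were expressed as fluorescence equivalents of triamterene, with DMSO vehicle as control.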

Test [12] is described as follows: qHTS assay to test for compound auto fluorescence at 535 nm (green) in HEK293 cell free culture (AID 720682). The essentials: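 Measurement is a direct plate read of green fluorescence (485 nm in, 535 nm out) after compound addition to serum-supplemented DMEM lacking cells, with fluorescein used to express intensities.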
A short description of test [13]: qHTS assay to test for compound auto fluorescence at 590 nm (red) in HEK293 cell free culture (AID 720683). The essentials:
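Tox21 10K library compounds were pinned into cell-free DMEM with 10% FBS and fluorescence was read at excitation 540 nm. Activity is expressed as Rose Bengal sodium equivalency.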

Test [14] in a line: qHTS assay to test for compound auto fluorescence at 590 nm (red) in HepG2 cell free culture (AID 720684). The essentials: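 Red fluorescence (540 nm excitation, 590 nm emission) was measured after compound transfer into cell-free MEM supplemented with 10% FBS. Values are equivalencies against Rose Bengal sodium.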
The nature of test [15]: qHTS assay to test for compound auto fluorescence at 460 nm (blue) in HepG2 cell free culture (AID 720685). Put shortly:
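Compound (23 nL) or DMSO pinned into cell-free MEM with 10% FBS; blue fluorescence read at 405/460 nm excitation/emission, expressed as auto-fluorescence equivalency to triamterene.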

Test [16] in a line: qHTS assay to test for compound auto fluorescence at 535 nm (green) in HepG2 cell free culture (AID 720686).
Test [17] in a line: qHTS assay to test for compound auto fluorescence at 460 nm (blue) in HepG2 cells (AID 720687). The essentials:
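Cells (2,000/well in MEM with 10% FBS) attached overnight at 37 C, then were exposed to compound or DMSO for 1 hr at 37 C, 5% CO2. Fluorescence read at Ex/Em 405/460 nm, expressed as triamterene-equivalent signal.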

The target in test [18] is Glucocorticoid receptor (Homo sapiens) (UniProt P04150). Put plainly: qHTS assay to identify small molecule agonists of the glucocorticoid receptor (GR) signaling pathway (AID 720691; active means well fitted activation curve with a large enough effect in the signal ratio in the repeat runs, not every such curve was filed as active; the % refers to the signal ratio). Put shortly: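 Fluorescence intensity from LiveBLAzer B/G FRET substrate (2 h, room temperature) reports beta-lactamase expression driven by the glucocorticoid response element in GR-bla HeLa cells after 18 h compound exposure at 37 C.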

The target is the same in test [19]. The test is described as follows: qHTS assay to identify small molecule antagonists of the glucocorticoid receptor (GR) signaling pathway (AID 720692; active means well fitted inhibition curve with a large enough effect in the signal ratio in the repeat runs, not every such curve was filed as active; the % refers to the signal ratio; further: potency means the concentration at half of the fitted maximal effect). The essentials:
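HeLa GR-bla cells; cmpd + dex 5 nM final, 18 h 37 C; LiveBLAzer B/G FRET substrate 2 h RT; fluorescence intensity read. Antagonist mode, qHTS.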

The nature of test [20]: qHTS assay for small molecule disruptors of the mitochondrial membrane potential - cell viability (AID 720634; calls by dose curve;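 further: human HepG2 liver cancer cells; series mostly up to about 83 µM; nearly all actives have a fitted effect of over 20% in size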). Put shortly: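 Cells: HepG2, 2,000/well, attached overnight. Compound 1 hr, 37 C/5% CO2. +m-MPI dye, +CellTiter-Glo 30 min RT. Readout: luminescence (ATP).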

Chain of Glucocorticoid receptor (Homo sapiens) (P04150 whole entry, looked up): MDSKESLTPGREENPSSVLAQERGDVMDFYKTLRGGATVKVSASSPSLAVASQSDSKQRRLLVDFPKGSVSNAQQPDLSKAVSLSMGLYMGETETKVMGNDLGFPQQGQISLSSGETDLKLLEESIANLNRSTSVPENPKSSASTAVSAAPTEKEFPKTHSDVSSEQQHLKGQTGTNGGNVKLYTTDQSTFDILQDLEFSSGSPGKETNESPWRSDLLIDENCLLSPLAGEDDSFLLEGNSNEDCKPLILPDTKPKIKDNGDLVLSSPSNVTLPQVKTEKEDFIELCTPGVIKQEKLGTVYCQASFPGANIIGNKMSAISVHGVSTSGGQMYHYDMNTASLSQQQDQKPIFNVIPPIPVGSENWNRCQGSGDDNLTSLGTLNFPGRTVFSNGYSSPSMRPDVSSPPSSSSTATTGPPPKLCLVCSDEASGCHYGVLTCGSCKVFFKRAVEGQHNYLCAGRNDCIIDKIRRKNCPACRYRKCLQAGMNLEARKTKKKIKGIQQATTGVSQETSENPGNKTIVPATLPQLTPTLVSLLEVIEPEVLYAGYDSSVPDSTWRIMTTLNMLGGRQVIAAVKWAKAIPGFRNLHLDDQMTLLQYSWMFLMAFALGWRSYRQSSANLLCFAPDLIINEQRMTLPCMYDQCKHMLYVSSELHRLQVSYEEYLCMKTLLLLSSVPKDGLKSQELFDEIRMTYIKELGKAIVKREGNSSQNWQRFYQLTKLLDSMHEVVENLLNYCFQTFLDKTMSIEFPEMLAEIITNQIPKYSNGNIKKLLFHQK

Take `CCCCC(=O)Cl`: the Potency result in [1], in test [2], in test [3], in test [4], in test [5] and in test [19] was “inactive” in each case. The compound was classed as inactive in test [6], in test [7], in test [8], in test [9], in test [10] and in test [11]. In addition, the call in test [12], in test [13], in test [14], in test [15], in [16] and in [17] was inactive. Moreover, the outcome in [18] was inactive.

As to `Nc1ccccc1Cl`, the Potency result in test [1], in test [2], in test [3], in [20], in [5] and in [19] was “inactive” throughout. The call in [6], in [7], in test [9], in test [10], in test [11] and in [13] was inactive. Moreover, the compound was classed as inactive in [14], in test [15], in test [16], in test [17] and in [18].

For the compound `Nc1cnn(-c2ccccc2)c(=O)c1Cl`, the Potency result in [1], in test [2], in test [3], in [20], in test [5] and in test [19] was “inactive” throughout. Further, the result in test [6], in [7], in [8], in test [9], in [10] and in test [11] was inactive. In addition, the result in test [12], in [13], in [14], in [15], in [16] and in [17] was inactive. Besides, the compound was called inactive in test [18].

Consider `N#CCCC#N`, for which the Potency entry in test [1], in test [2], in [3] and in [4] was “inactive” in each case. Besides, the call in test [6], in test [7], in test [8], in test [9], in test [10] and in test [11] was inactive. In addition, the compound was classed as inactive in test [12], in test [13], in test [14], in test [15], in test [16] and in [17].

Take `CCOC(=O)CP(=O)(OCC)OCC`: the Potency result in test [1], in test [2], in [3], in [4] and in test [20] was “inactive” each time. For the same compound, the outcome in test [6], in [7], in test [8], in [9], in test [11] and in test [12] was inactive. The result in test [13], in test [14], in [15], in test [16] and in test [17] was inactive.

For the compound `COc1cccc2c1cc([N+](=O)[O-])c1c(C(=O)O)cc3c(c12)OCO3`, the Potency in test [1] was 2.43 µM (active); in [5] it was 48.6 µM (active); in test [19], 13.8 µM (active). Moreover, the Potency entry in test [2], in test [3] and in [20] was “inactive” in each case. The compound was called inactive in test [6], in test [7], in test [8], in test [9], in [10] and in test [11]. Further, the compound was classed as inactive in [12], in test [13], in [14], in [15], in test [16] and in test [17].

In the case of `c1cc2c(c(N3CCNCC3)c1)OCCO2`, the Potency result in test [1], in test [2], in test [3], in test [4], in test [20] and in [19] was “inactive” in each case. Moreover, the compound was classed as inactive in test [6], in [7], in [8], in test [9], in test [11] and in [12]. The call in test [13], in test [14], in test [15], in test [16], in test [17] and in test [18] was inactive.

In the case of `C=C(C)CN(CC)c1c([N+](=O)[O-])cc(C(F)(F)F)cc1[N+](=O)[O-]`, the Potency entry in test [1], in [2], in test [3] and in test [4] was “inactive” in each case. The Potency in test [5] was 30.6 µM (active). Besides, the outcome in [6], in [7], in [8], in [9], in test [10] and in test [11] was inactive. In addition, the call in test [12], in [13], in test [14], in test [15], in [16] and in [17] was inactive. Moreover, the outcome in test [18] was inactive.
